The results in this text go back to PubChem BioAssay (Tox21).

Structures are written as SMILES. Unmarked numbers belong to inactive results. Records with an inconclusive call do not appear. Active and inactive are the calls of the source. Calls follow the shape of the dose curve; as a rule, active = well fitted curve in the direction sought with a large enough effect in the repeat runs; inconclusive = weak or mixed curves; inactive = no such curve, though single readings can be large; an effect the other way counts as inactive or inconclusive.

Assay [1] in a line: Caspase-3/7 induction in CHO-K1 cells by small molecules, qHTS cell viability counter screen (AID 1346979). Also: nearly all actives have a fitted effect of over 35% in size. Also: potency is read from the fitted curve at half-maximal effect. The procedure, abridged:
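Wild-type CHO-K1 cells (1,500/well) treated with compound after 5 h plating; after 16 h at 37C, viability read as CellTiter-Fluor fluorescence following 1 h reagent incubation, in the same wells as the caspase read.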

A short description of assay [2]: Caspase-3/7 induction in CHO-K1 cells by small molecules, qHTS assay (AID 1346980). Also: nearly all actives have a fitted effect of over 15% in size. Also: potency is read from the fitted curve at half-maximal effect. A digest of the protocol:
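Luminescent Caspase-Glo 3/7 read (30min, room temperature) quantified apoptosis induction. Cells were wild-type CHO-K1, treated with compound for 17hr at 37 C and 5% CO2.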
On the technique in general: In qHTS, concentration-response curves come from the screen itself.

A short description of assay [3]: Caspase-3/7 induction in HepG2 cells by small molecules, qHTS cell viability counter screen (AID 1346981). Also: nearly all actives have a fitted effect of over 30% in size. Also: potency is read from the fitted curve at half-maximal effect. As to activity change, negative = cytotoxicity: series mostly up to about 92 µM. A digest of the protocol: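 CellTiter-Fluor fluorescence measured viability in the same wells used for Caspase-Glo 3/7. HepG2 (wild type) at 2,000 cells/well were pre-incubated 5 hr, dosed, and given reagent at 16 hr, with 1 hr further at 37C.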
Assay [4] concerns the target Nuclear receptor subfamily 1 group I member 2 (Homo sapiens) (UniProt O75469). The experiment in a line: Human pregnane X receptor (PXR) small molecule agonists, qHTS assay (AID 1346982). Also: nearly all actives have a fitted effect of over 35% in size. Also: potency is read from the fitted curve at half-maximal effect. The procedure, abridged:
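Agonist mode: luminescence from ONE-Glo after 24 h compound exposure at 37C in HepG2 cells carrying hPXR-responsive CYP3A4 luciferase, plated in charcoal-stripped serum medium 5 h beforehand.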

Assay [5] has as its target Cytochrome P450 1A2 (Homo sapiens) (UniProt P05177). The assay can be described thus: Cytochrome P450 Family 1 Subfamily A Member 2 (CYP1A2) small molecule antagonists: luciferase reporter qHTS assay (AID 1671199). Also: nearly all actives have a fitted effect of over 50% in size. Also: potency is read from the fitted curve at half-maximal effect. As to activity change, negative = inhibition: series mostly up to about 120 µM. A digest of the protocol: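 Luminescence from luciferin formed by CYP1A2 from a proluciferin substrate, read 20 min after detection reagent. Compound was pre-incubated 10 min with enzyme-substrate, and reaction started with NADPH regeneration solution for 1 h at room temperature; furafylline control.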

Assay [6] addresses Voltage-gated inwardly rectifying potassium channel KCNH2 (Homo sapiens) (UniProt Q12809). The assay can be described thus: Human Ether-a-go-go-Related Gene (hERG) channel small molecule antagonists: fluorescence cell-based qHTS assay (AID 1671200). Also: nearly all actives have a fitted effect of over 50% in size. Also: potency is read from the fitted curve at half-maximal effect.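 As to activity change, negative = inhibition: hERG-expressing U2OS cells given a thallium stimulus after FluxOR II dye loading; series mostly up to about 77 µM.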 A digest of the protocol:
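hERG-U2OS cells plated overnight at 37 C, loaded with FluxOR II dye 1 h at RT in dark; after 10 min, thallium stimulus added. Fluorescence (480/540 nm) read kinetically for 2 min at 1 s intervals.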

The target of assay [7] is Cytochrome P450 3A4 (Homo sapiens) (UniProt P08684). The experiment in a line: Cytochrome P450 Family 3 Subfamily A Member 4 (CYP3A4) small molecule antagonists: luciferase reporter qHTS assay (AID 1671201). Also: series mostly up to about 120 µM; nearly all actives have a fitted effect of over 50% in size. The procedure, abridged: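 P450-Glo CYP3A4 luminescent assay: compounds preincubated 10 min at room temperature with enzyme and proluciferin substrate, NADPH regeneration added, 1 h room-temperature reaction, stopped with luciferin detection reagent; luminescence read after 20 min. Ketoconazole positive control.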

The target in assay [8] is Cytochrome P450 2C19 (Homo sapiens) (UniProt P33261). The assay can be described thus: Cytochrome P450 Family 2 Subfamily C Member 19 (CYP2C19) small molecule antagonists: luciferase reporter qHTS assay (AID 1671197). Also: nearly all actives have a fitted effect of over 65% in size. Also: potency is read from the fitted curve at half-maximal effect. As to activity change, negative = inhibition: series mostly up to about 120 µM. The procedure, abridged:
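P450-Glo CYP2C19 system: enzyme-substrate mix with compound 10 min at room temperature, then NADPH regeneration solution, 1 h at 37C. Proluciferin-to-luciferin conversion detected by luminescence after 20 min with detection reagent; ketoconazole as positive control.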
(In general: A reporter such as luciferase makes a cellular process visible.)

Assay [9] addresses Cytochrome P450 2D6 (Homo sapiens) (UniProt P10635). The assay can be described thus: Cytochrome P450 Family 2 Subfamily D Member 6 (CYP2D6) small molecule antagonists: luciferase reporter qHTS assay (AID 1671196). Also: nearly all actives have a fitted effect of over 50% in size. Also: potency is read from the fitted curve at half-maximal effect. As to activity change, negative = inhibition: series mostly up to about 120 µM. The procedure, abridged:
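CYP2D6 activity was followed as luminescence from its luciferin product after a 1 h NADPH-driven reaction at room temperature. Enzyme-substrate mix and compound were pre-incubated for 10 min, and the signal was read 20 min after adding detection reagent.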

Assay [10] addresses Cytochrome P450 2C9 (Homo sapiens) (UniProt P11712). The experiment in a line: Cytochrome P450 Family 2 Subfamily C Member 9 (CYP2C9) small molecule antagonists: luciferase reporter qHTS assay (AID 1671198). Also: nearly all actives have a fitted effect of over 50% in size. Also: potency is read from the fitted curve at half-maximal effect. As to activity change, negative = inhibition: series mostly up to about 120 µM. A digest of the protocol: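 Enzyme-substrate mix preincubated with compound 10 min at room temperature; reaction started with NADPH regeneration solution, 1 h 37C. Luminescent luciferin product read after 20 min detection reagent.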

Assay [11] concerns the target Nuclear receptor subfamily 1 group I member 2 (Homo sapiens) (UniProt O75469). The experiment in a line: Human pregnane X receptor (PXR) activation by small molecules, qHTS assay (AID 1346985). Also: nearly all actives have a fitted effect of over 40% in size. A digest of the protocol: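 DPX-2 cells (HepG2 co-transfected with a PXR response element and a CYP3A4-promoter luciferase construct) were seeded at 2,000 per well, rested 5 hr at 37C, then exposed to DMSO-dissolved compounds for 24 hr. Activation was read as luciferase luminescence.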
% is scaled to controls: 0 for no effect and ±100 for the full control effect.

Chain of Voltage-gated inwardly rectifying potassium channel KCNH2 (Homo sapiens) (Q12809 whole entry, looked up): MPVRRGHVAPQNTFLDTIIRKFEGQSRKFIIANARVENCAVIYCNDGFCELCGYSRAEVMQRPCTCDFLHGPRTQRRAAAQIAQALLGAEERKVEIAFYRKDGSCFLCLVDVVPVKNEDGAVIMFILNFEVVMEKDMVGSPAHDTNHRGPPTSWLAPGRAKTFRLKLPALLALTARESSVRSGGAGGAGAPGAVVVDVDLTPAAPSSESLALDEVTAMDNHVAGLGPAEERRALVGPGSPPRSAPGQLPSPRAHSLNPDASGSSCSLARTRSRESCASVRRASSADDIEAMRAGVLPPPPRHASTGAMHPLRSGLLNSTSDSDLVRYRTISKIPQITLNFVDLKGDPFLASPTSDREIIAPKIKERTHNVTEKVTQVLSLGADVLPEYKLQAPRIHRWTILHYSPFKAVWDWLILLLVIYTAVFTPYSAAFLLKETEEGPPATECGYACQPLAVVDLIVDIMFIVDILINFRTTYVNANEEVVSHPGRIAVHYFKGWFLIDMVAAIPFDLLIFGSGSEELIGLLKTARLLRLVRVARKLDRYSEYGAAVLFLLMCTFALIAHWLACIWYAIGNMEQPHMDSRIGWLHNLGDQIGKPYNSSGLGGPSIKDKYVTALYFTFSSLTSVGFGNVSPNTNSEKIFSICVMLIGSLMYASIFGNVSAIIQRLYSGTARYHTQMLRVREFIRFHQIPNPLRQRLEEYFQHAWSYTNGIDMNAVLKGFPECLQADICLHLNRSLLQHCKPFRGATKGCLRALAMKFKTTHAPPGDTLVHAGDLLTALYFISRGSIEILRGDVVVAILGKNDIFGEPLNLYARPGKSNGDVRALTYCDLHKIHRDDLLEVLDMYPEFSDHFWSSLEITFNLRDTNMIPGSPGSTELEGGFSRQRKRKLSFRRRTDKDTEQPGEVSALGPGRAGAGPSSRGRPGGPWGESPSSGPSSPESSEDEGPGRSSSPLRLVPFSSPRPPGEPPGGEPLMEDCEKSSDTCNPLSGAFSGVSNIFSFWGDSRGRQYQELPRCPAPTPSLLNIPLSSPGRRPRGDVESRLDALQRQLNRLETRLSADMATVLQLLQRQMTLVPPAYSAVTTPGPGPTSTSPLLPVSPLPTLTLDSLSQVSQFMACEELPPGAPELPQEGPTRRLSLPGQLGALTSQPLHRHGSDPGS
Chain of Cytochrome P450 2C9 (Homo sapiens) (P11712 whole entry, looked up): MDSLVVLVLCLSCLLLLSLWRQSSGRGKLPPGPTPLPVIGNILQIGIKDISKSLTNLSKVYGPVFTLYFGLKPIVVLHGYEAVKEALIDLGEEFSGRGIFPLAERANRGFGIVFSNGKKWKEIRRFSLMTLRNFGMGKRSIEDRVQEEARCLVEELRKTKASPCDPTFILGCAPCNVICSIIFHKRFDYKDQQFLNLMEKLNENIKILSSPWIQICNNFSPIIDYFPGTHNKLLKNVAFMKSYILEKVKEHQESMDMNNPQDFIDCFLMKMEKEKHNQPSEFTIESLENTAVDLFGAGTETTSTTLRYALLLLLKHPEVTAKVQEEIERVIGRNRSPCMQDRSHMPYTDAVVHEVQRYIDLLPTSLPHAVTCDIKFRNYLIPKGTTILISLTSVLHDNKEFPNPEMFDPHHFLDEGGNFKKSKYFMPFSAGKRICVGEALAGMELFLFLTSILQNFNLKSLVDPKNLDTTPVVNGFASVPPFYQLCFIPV
Chain of Cytochrome P450 3A4 (Homo sapiens) (P08684 whole entry, looked up): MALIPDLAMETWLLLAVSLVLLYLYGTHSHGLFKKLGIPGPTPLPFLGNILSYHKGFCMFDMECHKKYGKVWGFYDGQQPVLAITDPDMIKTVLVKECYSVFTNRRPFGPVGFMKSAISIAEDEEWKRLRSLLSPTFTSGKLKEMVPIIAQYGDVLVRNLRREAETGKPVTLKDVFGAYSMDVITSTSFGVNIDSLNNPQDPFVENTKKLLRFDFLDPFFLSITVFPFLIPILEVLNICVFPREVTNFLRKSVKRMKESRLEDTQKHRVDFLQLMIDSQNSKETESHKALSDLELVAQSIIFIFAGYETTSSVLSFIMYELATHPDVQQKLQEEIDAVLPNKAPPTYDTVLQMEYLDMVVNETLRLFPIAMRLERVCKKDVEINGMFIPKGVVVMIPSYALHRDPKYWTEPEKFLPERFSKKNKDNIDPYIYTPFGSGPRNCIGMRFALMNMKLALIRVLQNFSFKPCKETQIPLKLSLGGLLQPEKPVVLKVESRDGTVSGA
Chain of Cytochrome P450 2D6 (Homo sapiens) (P10635 whole entry, looked up): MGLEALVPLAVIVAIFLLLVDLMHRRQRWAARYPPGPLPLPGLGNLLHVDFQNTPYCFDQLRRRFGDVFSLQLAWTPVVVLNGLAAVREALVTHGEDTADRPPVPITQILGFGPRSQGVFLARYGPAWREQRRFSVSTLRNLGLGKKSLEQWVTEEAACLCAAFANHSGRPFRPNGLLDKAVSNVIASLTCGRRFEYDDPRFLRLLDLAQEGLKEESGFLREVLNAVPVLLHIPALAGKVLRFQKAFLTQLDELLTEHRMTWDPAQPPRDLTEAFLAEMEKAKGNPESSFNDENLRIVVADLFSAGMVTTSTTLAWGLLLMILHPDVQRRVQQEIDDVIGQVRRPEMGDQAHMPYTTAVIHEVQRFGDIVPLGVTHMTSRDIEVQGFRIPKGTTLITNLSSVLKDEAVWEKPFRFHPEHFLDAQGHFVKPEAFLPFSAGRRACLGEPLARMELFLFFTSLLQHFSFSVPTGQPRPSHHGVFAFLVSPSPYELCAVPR
Chain of Cytochrome P450 1A2 (Homo sapiens) (P05177 whole entry, looked up): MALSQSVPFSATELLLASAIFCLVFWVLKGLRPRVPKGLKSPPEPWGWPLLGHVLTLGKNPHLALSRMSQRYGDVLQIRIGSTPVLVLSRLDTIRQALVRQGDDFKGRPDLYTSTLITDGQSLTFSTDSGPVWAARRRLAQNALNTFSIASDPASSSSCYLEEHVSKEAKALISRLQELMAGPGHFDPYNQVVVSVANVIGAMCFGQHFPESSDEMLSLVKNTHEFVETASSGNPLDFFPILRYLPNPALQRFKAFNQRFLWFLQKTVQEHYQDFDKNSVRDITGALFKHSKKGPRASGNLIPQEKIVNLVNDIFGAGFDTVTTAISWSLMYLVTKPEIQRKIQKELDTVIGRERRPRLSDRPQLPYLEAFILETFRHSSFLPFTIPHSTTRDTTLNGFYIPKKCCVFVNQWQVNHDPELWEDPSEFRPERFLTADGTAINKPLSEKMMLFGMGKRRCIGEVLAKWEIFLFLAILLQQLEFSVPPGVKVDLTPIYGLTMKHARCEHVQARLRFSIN
Chain of Nuclear receptor subfamily 1 group I member 2 (Homo sapiens) (O75469 whole entry, looked up): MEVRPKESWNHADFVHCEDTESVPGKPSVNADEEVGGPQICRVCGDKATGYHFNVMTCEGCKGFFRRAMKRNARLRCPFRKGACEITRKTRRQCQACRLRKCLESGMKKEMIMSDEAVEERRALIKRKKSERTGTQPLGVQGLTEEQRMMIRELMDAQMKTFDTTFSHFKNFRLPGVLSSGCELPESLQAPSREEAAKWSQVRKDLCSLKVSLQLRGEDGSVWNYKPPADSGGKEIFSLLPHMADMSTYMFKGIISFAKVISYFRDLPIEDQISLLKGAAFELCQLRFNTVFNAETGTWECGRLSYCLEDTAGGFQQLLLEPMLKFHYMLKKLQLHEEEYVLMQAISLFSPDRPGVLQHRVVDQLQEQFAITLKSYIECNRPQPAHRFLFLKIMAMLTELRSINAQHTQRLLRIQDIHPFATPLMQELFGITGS
Chain of Cytochrome P450 2C19 (Homo sapiens) (P33261 whole entry, looked up): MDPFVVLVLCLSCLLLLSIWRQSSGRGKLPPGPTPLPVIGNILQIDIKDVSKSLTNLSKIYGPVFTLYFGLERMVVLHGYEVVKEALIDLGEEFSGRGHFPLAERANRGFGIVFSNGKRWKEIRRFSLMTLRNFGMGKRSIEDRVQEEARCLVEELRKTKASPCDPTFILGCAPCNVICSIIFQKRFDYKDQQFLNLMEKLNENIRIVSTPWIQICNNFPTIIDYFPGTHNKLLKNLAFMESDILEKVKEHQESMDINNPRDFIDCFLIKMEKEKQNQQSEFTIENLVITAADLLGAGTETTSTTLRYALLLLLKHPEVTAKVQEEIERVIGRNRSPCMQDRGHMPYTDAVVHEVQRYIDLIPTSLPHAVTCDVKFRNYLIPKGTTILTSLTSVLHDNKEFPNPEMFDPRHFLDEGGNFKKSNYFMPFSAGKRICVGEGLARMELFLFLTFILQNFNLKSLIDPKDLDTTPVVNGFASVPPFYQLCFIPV

With `[O]=[Zr]`, the Potency entry in [1], in assay [2], in assay [3], in [4], in assay [6] and in [7] was “inactive” each time. In addition, the Potency in assay [5] was 35.4 µM (active).
Consider `CC(=O)OC(OC(C)=O)c1ccc([N+](=O)[O-])o1`, for which the Potency in assay [1] was 15.6 µM (active); in assay [3], 62.2 µM (active); in [4], 24.8 µM (active); in [8], 16.2 µM (active); in assay [5] it was 45.6 µM (active). The Potency entry in assay [2], in [6] and in assay [7] was “inactive” each time.
For `O=C(O)CCn1c2c(c3ccccc31)C[C@H](NS(=O)(=O)c1ccc(F)cc1)CC2`, the Potency entry in [1], in assay [2], in assay [3], in assay [9], in assay [8] and in assay [5] was “inactive” in each case. Besides, the Potency entry in [6] is “inactive”. Moreover, the Potency in assay [10] was 17.4 µM (active).
Consider `ClC/C=C\CCl`, for which the Potency entry in assay [1], in assay [2], in [3], in assay [10], in assay [6] and in [7] was “inactive” in each case. Further, the Potency is 33.1 µM (active) in assay [8] and 11.7 µM (active) in [5].
On to `N#CSCSc1nc2ccccc2s1`, for which the Potency is 17.2 µM (active) in assay [1]; 6.86 µM (active) in assay [2]; 7.7 µM (active) in assay [4]; 10 µM (active) in [9]; 39.9 µM (active) in [8]; 31.7 µM (active) in [10]. In addition, the Potency in assay [5] was 5.64 µM (active). The Potency result in [6] and in assay [7] was “inactive” each time.
For `CCCCCCS`, the Potency entry in assay [1], in assay [2], in assay [3], in assay [9], in assay [8] and in assay [10] was “inactive” in each case. The Potency result in [6] and in [7] was “inactive” throughout.
In the case of `CCOC(=O)CC(C)O` (stereo not drawn), the Potency entry in assay [1], in [2], in [4], in assay [9], in assay [8] and in assay [10] was “inactive” throughout. Moreover, the Potency result in assay [5], in assay [6] and in assay [7] was “inactive” throughout.
Consider `C[C@H]1O[C@@H](O[C@H]2[C@@H](O)C[C@H](O[C@H]3[C@@H](O)C[C@H](O[C@H]4CC[C@@]5(C)[C@H](CC[C@@H]6[C@@H]5C[C@@H](O)[C@]5(C)[C@@H](C7=CC(=O)OC7)CC[C@]65O)C4)O[C@@H]3C)O[C@@H]2C)C[C@H](O)[C@@H]1O`, for which the Potency entry in assay [1], in [2], in assay [3] and in [6] was “inactive” each time.
Turning to `Cc1cc(Nc2ccc(O)cc2)ccc1N`, the Potency is 27.2 µM (active) in assay [1]; 21.6 µM (active) in assay [2]; 9.64 µM (active) in assay [4]; 39.8 µM (active) in [9]; 19.9 µM (active) in assay [8]; 5.62 µM (active) in assay [10]. The Potency in assay [5] is 35.4 µM (active). In addition, the Potency result in [6] is “inactive”.
For `Nc1cc(Cl)c([N+](=O)[O-])cc1O`, the Potency is 68 µM (active) in assay [1], 54 µM (active) in assay [4], 31.5 µM (active) in assay [10] and 19.9 µM (active) in assay [5]. For the same compound, the Potency result in assay [2], in assay [9], in assay [8] and in assay [6] was “inactive” in each case.
In the case of `CCC(=O)CC(C)CC` (stereo not drawn), the activity change, negative = cytotoxicity in assay [1] was 4.19% [at 0.349 µM]. In assay [2], the caspase-3/7 activation was 0.142% [at 0.349 µM]. Moreover, in assay [4], the activation is 2.33% [at 0.349 µM]. In addition, the activity change, negative = inhibition in [9] is -13% [at 0.435 µM]; in assay [8] it was -5.38% [at 0.435 µM]; in assay [10] it was -10.1% [at 0.435 µM]; in assay [5], -14.4% [at 0.435 µM]; in assay [6], 2.31% [at 0.29 µM]; in assay [7] it was -0.0732% [at 0.435 µM].
Turning to `Cc1cccc(Br)c1`, the Potency result in assay [1], in assay [2], in [3], in assay [9], in assay [6] and in assay [7] was “inactive” each time. In addition, the Potency in [8] is 35.8 µM (active); in assay [10], 40.1 µM (active).
In the case of `NC(=O)c1ccccc1N`, the Potency result in assay [1], in assay [2], in assay [3], in assay [10] and in [6] was “inactive” each time. Further, the Potency in assay [8] is 35.8 µM (active); in assay [5] it was 31.9 µM (active).
Take `Brc1ccccc1-c1ccccc1`: the Potency result in [1], in [2] and in assay [3] was “inactive” in each case. The Potency in assay [9] was 75.4 µM (active); in [5], 16.6 µM (active); in assay [6] it was 31.4 µM (active).
Turning to `Cc1cn[nH]c1`, the Potency entry in assay [1], in assay [2], in [3] and in assay [6] was “inactive” each time.
With `CCOC(/C=C(\C)CCC=C(C)C)OCC`, the Potency result in assay [1], in [2], in [3], in assay [9], in [10] and in assay [5] was “inactive” throughout. For the same compound, the Potency entry in [6] and in assay [7] was “inactive” each time.
Consider `c1cc[nH]c1`, for which the Potency entry in assay [1], in assay [2], in assay [3], in [9], in assay [8] and in assay [10] was “inactive” throughout. Also, the Potency result in [5], in assay [6] and in assay [7] was “inactive” each time.
For `CCCC(=O)OCC(COC(=O)CCC)OC(=O)CCC`, the Potency entry in assay [1], in [2], in assay [4], in assay [9] and in assay [6] was “inactive” each time. Further, the results for the Potency in assay [8], in assay [10] and in assay [5] were 20 µM (active), 5.64 µM (active) and 28.3 µM (active), respectively.
In the case of `O=S(=O)(O)c1cc(S(=O)(=O)O)c2ccc3c(S(=O)(=O)O)cc(S(=O)(=O)O)c4ccc1c2c43`, the activity change, negative = cytotoxicity in [1] is 5.57% [at 19 µM]. Moreover, the caspase-3/7 activation in assay [2] was -0.007% [at 19 µM]. Moreover, the activation in [4] was -3.44% [at 19 µM]. In addition, the activity change, negative = inhibition in [9] is -11.8% [at 23.6 µM]; in assay [8] it was -18.9% [at 23.6 µM]; in [10] it was -1.93% [at 23.6 µM]; in assay [5], -17.6% [at 23.6 µM]; in [6], 2.85% [at 15.8 µM].
As for `S=C(SSSSSSC(=S)N1CCCCC1)N1CCCCC1`, the Potency was 7.56 µM (active) in assay [1] and 7.83 µM (active) in assay [10]. Also, in assay [2], the caspase-3/7 activation is 1.75% [at 19 µM]. Further, the activity change, negative = cytotoxicity in assay [3] is 7.87% [at 19 µM]. Besides, the activity change, negative = inhibition in [9] was -19.3% [at 23.6 µM]; in assay [6] it was -18.7% [at 15.8 µM].
On to `CNC(=O)c1cc(Oc2ccc(NC(=O)Nc3ccc(Cl)c(C(F)(F)F)c3)cc2)ccn1`, for which the Potency in assay [1] was 26.6 µM (active); in [8] it was 27.5 µM (active); in assay [10] it was 17.4 µM (active). The Potency result in [2], in assay [4], in assay [11] and in [5] was “inactive” in each case.
In the case of `Cc1cc(C)c(C=O)c(C)c1`, the Potency entry in assay [1], in assay [2], in [3], in assay [5], in assay [6] and in [7] was “inactive” throughout.
